Experimental data taken from PubChem BioAssay AID1159580 (chemical genetic matrix, 2015).
About 2,000 (36%) of roughly 5,500 compounds were called active. Another 18% or so got no clear call; they are omitted. The list shows a part of the results. Unmarked numbers belong to inactive results. No stated cut-off is given here; in the data, active means normalized growth mostly below about 0.91 (no sharp cut-off); inconclusive means no clear call, values can overlap the other calls; inactive means mostly above about 0.92.

Test: chemical genetic growth profiling, strain panel (AID 1159580);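 further: tested at 20 µM; growth read once vehicle control cultures reached saturation at 30 °C; 1 = growth at the plate median or of vehicle wells; lower values mean less growth of the strain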
Details: S. cerevisiae deletion strains, growth OD

For O=c1c(-c2ccccc2)c(O)c2cccc3c4c(n1c23)CCCC4, the normalized growth (locus YAR019C, strain CDC15, active compounds read low) was 0.935, the normalized growth (locus YBL105C, strain PKC1, active compounds read low) was 0.939 and the normalized growth (locus YBR135W, strain CKS1, active compounds read low) was 0.926. It also gave a normalized growth (locus YBR136W, strain MEC1, active compounds read low) of 0.934, a normalized growth (locus YBR160W, strain CDC28, active compounds read low) of 0.958 and a normalized growth (locus YDL017W, strain CDC7, active compounds read low) of 0.94. It also gave a normalized growth (locus YDL028C, strain MPS1, active compounds read low) of 0.944, a normalized growth (locus YDL101C, strain DUN1, active compounds read low) of 0.973 and a normalized growth (locus YDL108W, strain KIN28, active compounds read low) of 0.924. The normalized growth (locus YDL132W, strain cdc53, active compounds read low) was 0.939, the normalized growth (locus YDL214C, strain PRR2, active compounds read low) was 0.39 (active) and the normalized growth (locus YDR052C, strain DBF4, active compounds read low) was 0.957. The normalized growth (locus YDR054C, strain cdc34, active compounds read low) was 0.823 (active), the normalized growth (locus YDR226W, strain ADK1, active compounds read low) was 0.94 and the normalized growth (locus YDR477W, strain SNF1, active compounds read low) was 0.342 (active). For the same compound, the normalized growth (locus YER123W, strain YCK3, active compounds read low) was 0.304 (active), the normalized growth (locus YER133W, strain GLC7, active compounds read low) was 0.459 (active) and the normalized growth (locus YFL009W, strain cdc4, active compounds read low) was 0.929. The normalized growth (locus YFL029C, strain CAK1, active compounds read low) was 0.934, the normalized growth (locus YFR003C, strain YPI1, active compounds read low) was 0.952 and the normalized growth (locus YFR019W, strain FAB1, active compounds read low) was 0.233 (active). The normalized growth (locus YFR028C, strain CDC14, active compounds read low) was 0.927, the normalized growth (locus YGR040W, strain KSS1, active compounds read low) was 0.439 (active) and the normalized growth (locus YGR052W, strain FMP48, active compounds read low) was 0.266 (active). For the same compound, the normalized growth (locus YGR092W, strain DBF2, active compounds read low) was 0.172 (active), the normalized growth (locus YHR030C, strain SLT2, active compounds read low) was 0.139 (active) and the normalized growth (locus YHR079C, strain IRE1, active compounds read low) was 0.182 (active). For the same compound, the normalized growth (locus YHR082C, strain KSP1, active compounds read low) was 0.186 (active), the normalized growth (locus YHR205W, strain SCH9, active compounds read low) was 0.314 (active) and the normalized growth (locus YIL147C, strain SLN1, active compounds read low) was 0.917. The normalized growth (locus YJL095W, strain BCK1, active compounds read low) was 0.272 (active), the normalized growth (locus YJL128C, strain PBS2, active compounds read low) was 0.906 and the normalized growth (locus YJL157C, strain FAR1, active compounds read low) was 0.243 (active). For the same compound, the normalized growth (locus YJR016C, strain ILV3, active compounds read low) was 0.926, the normalized growth (locus YJR066W, strain TOR1 (second series), active compounds read low) was 0.336 (active) and the normalized growth (locus YJR066W, strain TOR1, active compounds read low) was 0.26 (active). The normalized growth (locus YKL048C, strain ELM1, active compounds read low) was 0.485 (active), the normalized growth (locus YKL067W, strain YNK1, active compounds read low) was 0.414 (active) and the normalized growth (locus YKL101W, strain HSL1, active compounds read low) was 0.323 (active). The normalized growth (locus YKL193C, strain SDS22, active compounds read low) was 0.934, the normalized growth (locus YKL203C, strain TOR2, active compounds read low) was 0.283 (active) and the normalized growth (locus YLR113W, strain HOG1, active compounds read low) was 0.26 (active). The normalized growth (locus YLR133W, strain CKI1, active compounds read low) was 0.376 (active), the normalized growth (locus YLR403W, strain SFP1, active compounds read low) was 0.263 (active) and the normalized growth (locus YML070W, strain DAK1, active compounds read low) was 0.318 (active). For the same compound, the normalized growth (locus YMR001C, strain CDC5, active compounds read low) was 0.935, the normalized growth (locus YMR205C, strain PFK2 (second series), active compounds read low) was 0.56 (active) and the normalized growth (locus YMR277W, strain FCP1, active compounds read low) was 0.933. For the same compound, the normalized growth (locus YNL006W, strain LST8, active compounds read low) was 0.932, the normalized growth (locus YNL020C, strain ARK1, active compounds read low) was 0.282 (active) and the normalized growth (locus YNL161W, strain CBK1, active compounds read low) was 0.944. The normalized growth (locus YNL183C, strain NPR1, active compounds read low) was 0.278 (active), the normalized growth (locus YNL207W, strain RIO2, active compounds read low) was 0.95 and the normalized growth (locus YNL222W, strain SSU72, active compounds read low) was 0.939. The normalized growth (locus YNL307C, strain MCK1 (second series), active compounds read low) was 0.167 (active), the normalized growth (locus YOL078W, strain AVO1, active compounds read low) was 0.927 and the normalized growth (locus YOL136C, strain PFK27, active compounds read low) was 0.195 (active). For the same compound, the normalized growth (locus YOR061W, strain CKA2, active compounds read low) was 0.249 (active), the normalized growth (locus YOR119C, strain RIO1, active compounds read low) was 0.382 (active) and the normalized growth (locus YOR231W, strain MKK1, active compounds read low) was 0.25 (active). For the same compound, the normalized growth (locus YOR329C, strain SCD5, active compounds read low) was 0.948, the normalized growth (locus YPL031C, strain PHO85, active compounds read low) was 0.246 (active) and the normalized growth (locus YPL153C, strain RAD53, active compounds read low) was 0.305 (active). The normalized growth (locus YPL204W, strain HRR25, active compounds read low) was 0.273 (active), the normalized growth (locus YPL209C, strain IPL1, active compounds read low) was 0.944 and the normalized growth (locus YPL256C, strain CLN2, active compounds read low) was 0.228 (active). It also gave a normalized growth (locus YPR025C, strain CCL1, active compounds read low) of 0.952, a normalized growth (locus YPR106W, strain ISR1, active compounds read low) of 0.93 and a normalized growth (locus YPR111W, strain DBF20, active compounds read low) of 0.94. For the same compound, the normalized growth (strain NNK1, active compounds read low) was 0.732 (active) and the normalized growth (strain TSCII, active compounds read low) was 0.918.
